High-throughput results as filed in PubChem BioAssay.
This is a sample that favours compounds with a hit; in the whole collection about 2.4% have one here.
D2 antag: D2 dopamine receptor (human) antagonism | P14416 | AID 485344 | inhibition, % at 10 µM | hit rate 2% among 340,000 | HEK293 TREx D2 cells, calcium flux, dopamine EC80; in the data active means inhibition above about 30%; inactive means below that, where a call was filed; further: 0% is about no effect
Target sequence (P14416 whole entry, looked up): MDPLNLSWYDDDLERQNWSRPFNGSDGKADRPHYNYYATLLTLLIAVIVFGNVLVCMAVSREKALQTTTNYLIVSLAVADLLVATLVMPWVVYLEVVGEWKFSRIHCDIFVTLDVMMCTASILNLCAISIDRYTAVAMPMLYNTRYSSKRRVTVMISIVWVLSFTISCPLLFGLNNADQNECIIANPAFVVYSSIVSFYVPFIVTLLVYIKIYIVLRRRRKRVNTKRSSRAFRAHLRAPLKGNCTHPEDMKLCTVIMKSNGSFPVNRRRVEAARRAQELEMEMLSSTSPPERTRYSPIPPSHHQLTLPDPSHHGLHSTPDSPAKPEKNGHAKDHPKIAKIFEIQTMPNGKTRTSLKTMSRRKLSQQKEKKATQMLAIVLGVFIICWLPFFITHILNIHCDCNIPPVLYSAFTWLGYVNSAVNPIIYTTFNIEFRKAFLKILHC
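Overnight-induced (tetracycline, 30 C) HEK293 T-REx cells carrying force-coupled D2 receive a no-wash calcium dye, then compound, then EC80 dopamine at 180 s; signals are read kinetically throughout.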
D2 ag-1: agonists of human D2 dopamine receptor (beta-arrestin); hit rate 0.084% among 360,000; AID 624465; DiscoveRx PathHunter D2 beta-arrestin, luminescence, 90 min; 100% = 57 uM dopamine signal; activation, % (no concentration beside the values); P14416; in the data active means activation above about 40%
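Agonist mode: compounds alone added to overnight-plated D2 PathHunter cells for 90 min at 37 C, with 57 uM final dopamine (EC100) defining full response. Beta-arrestin recruitment detected by chemiluminescent reagent, read after 1 h at ambient temperature.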
D2 PAM-1: positive allosteric modulators of human D2 dopamine receptor; potentiation, % at 10 µM; P14416; hit rate 0.34% among 340,000; HEK293 T-REx D2, calcium flux, EC20 dopamine potentiation; AID 485347;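 active means potentiation over 3 SD above the plate norm, cut at about 30% in these data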; further: 0% is about no effect
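Potentiation of an EC20 dopamine calcium response measured kinetically over 180 s, after a preceding 180 s compound-only read flagging agonists. Cells: inducible Hek293 Trex D2 line, 4000/well, cultured overnight at 30 C before dye loading.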
D2 PAM-2: human D2 receptor positive allosteric modulation | hit rate 0.23% among 360,000 | DiscoveRx D2 beta-arrestin cells, luminescence, 90 min; 100% = 57 uM dopamine signal | P14416 | potentiation, % (concentration not given with the values); in the data active means potentiation above about 50%
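PathHunter beta-arrestin assay in DiscoveRx D2 cells. Compounds were added with an EC20 of dopamine (50 nM final) for 90 min at 37 deg C. Luminescence was read 1 h after detection reagent, with 57 uM dopamine as the EC100 control.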
D2 ag-2: agonists of human D2 dopamine receptor; activation, % at 2 µM; HEK293 T-REx D2 cells, calcium flux agonist mode; hit rate 0.53% among 340,000; P14416; AID 485358;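 active means activation over 3 SD above normal in the single-dose calcium agonist read, cut at about 30% in these data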; further: 0% is about no effect
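Agonism is scored from calcium flux in a force-coupled, inducible HEK293 cell line expressing D2, read kinetically for 180 s after compound addition against dopamine controls.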
Starred values were filed as active, the others as inactive; ? = inconclusive; nt = no result given.

SMILES | D2 antag | D2 ag-1 | D2 PAM-1 | D2 PAM-2 | D2 ag-2
COc1c(Br)cc(Br)cc1/C=N/NC(=O)c1cccnc1 | 90* | -1 | -17 | -1 | -1
Cc1ccc(Cl)cc1N1CCN(C(=O)CCS(=O)(=O)c2ccc3c(c2)oc(=O)n3C)CC1 | nt | nt | -10 | nt | 0
CCOC(=O)c1c(NC(=O)CC(C)C)sc(C(C)=O)c1C | 7 | -2 | 37* | 7 | 1
O=C(CN1CCOCC1)Nc1ncc(Cc2cccc3ccccc23)s1 | 42* | 3 | 3 | 7 | 0
O=C(CN1C(=O)C2C3C=CC(C3)C2C1=O)N1CC(=O)N(CCc2ccccc2)C(=O)C1 (configuration not stated) | -6 | 0 | 10 | 21 | 0
Cc1oc(-c2ccccc2F)nc1CSCC(=O)NCc1ccccc1 | nt | nt | 15 | nt | 0
COc1cccc(NCc2ccc([N+](=O)[O-])s2)c1 | -29 | 10 | 19 | 50* | 0
O=C(CCC(=O)Nc1ccc(Br)cc1)N/N=C/c1ccc(O)cc1 | 33* | -4 | -23 | -23 | -1
CCCCOC(=O)/C=C/c1ccc(OC(=O)OC)c(OC(=O)OC)c1 | 74* | 3 | -4 | -9 | 0
CCCC(O)c1nc2ccccc2n1CCCOc1ccc(Cl)cc1 (configuration not stated) | nt | nt | -1 | nt | 0
Cc1nnc(NC(=O)NC(C)N2C(=O)C3C4C=CC(C4)C3C2=O)s1 (configuration not stated) | 5 | 1 | -2 | -2 | 1
NC(=O)CSc1nc2ccccc2c(=O)n1-c1ccccc1 | 41* | 2 | 5 | -7 | 0
CCCCn1c(=O)n(-c2cc(OC)ccc2OC)c(=O)c2c3c(sc21)CN(C(C)=O)CC3 | nt | nt | -19 | nt | 0
COc1ccc(N=Cc2c(O)ccc3ccccc23)cc1 | -3 | 2 | 26 | -4 | 2
COc1ccc(CCC(C)N2CCC(Oc3ccc(C(=O)N4CCCC4)cc3)CC2)cc1 (configuration not stated) | 30* | -5 | -5 | -17 | 0
COc1ccc(OC)c(CNC(=O)C(C)n2c(C)c3cnn(-c4ccccc4)c(=O)c3c2C)c1 (configuration not stated) | nt | nt | 10 | nt | -1
CN(C)CCCNC(=O)N1c2ccccc2C=Cc2ccccc21 | 33* | -5 | 6 | -16 | 1
CN1CCN(C(=O)C2=C[C@H](c3coc4ccccc4c3=O)C[C@H](OCCCCO)O2)CC1 | 0 | -1 | 1 | -8 | 0
COc1ccc(N2CCN(C(=O)Cc3noc4ccc(C)cc34)CC2)cc1 | nt | nt | -8 | nt | 0
Cc1ccc(S(=O)(=O)CCC(=O)OCC(=O)NNC(=O)c2ccc([N+](=O)[O-])cc2)cc1 | 12 | -3 | 2 | -6 | 1
O=C(CCl)Nc1ncc(S(=O)(=O)c2ccc([N+](=O)[O-])cc2)s1 | nt | ? | nt | 6 | nt
O=C(NC1CCCCC1)[C@H](O)[C@@H](O)C(=O)NC1CCCCC1 | 49* | -1 | -6 | -1 | 0
COc1ccc(NC(=O)c2cc(S(=O)(=O)N3CCCCCC3)cn2C)c(OC)c1 | nt | nt | 5 | nt | -1
CCOC(=O)C1(CCc2ccccc2)CCN(Cc2nccn2CC)CC1 | -6 | -1 | 4 | -23 | 0
Cc1cc(C)cc(C(=O)O/N=C(\N)c2ccc(Br)cc2)c1 | 35* | ? | 4 | 64* | 0
SMILES | D2 antag | D2 ag-1 | D2 PAM-1 | D2 PAM-2 | D2 ag-2
O=C(CCCCCCN1C(=O)c2ccccc2C1=O)NC1CCCCC1 | 32* | -4 | -2 | 3 | 1
Cn1c(C(=O)Nc2ccc3c(c2)OCO3)cc2c(=O)n(C)c3ccccc3c21 | 15 | -1 | 31* | -1 | -1
Cc1cccc2cc(CN(Cc3ccc(F)cc3)Cc3nnnn3C3CCCC3)c(=O)[nH]c12 | -2 | 0 | -2 | -16 | -1
COc1ccccc1N1CCN(C2CCCN(C(=O)c3oc(C)cc3C)C2)CC1 (configuration not stated) | 46* | -5 | -25 | -42 | -1
CCC(C)(C)NC(=O)C(c1cccnc1)N(C(=O)c1csnn1)c1ccccc1 (configuration not stated) | 5 | -19 | 40* | -31 | 0
COc1ccccc1N1CCN(CC(O)COc2ccc3c(c2)CCC3)CC1 (configuration not stated) | 80* | 2 | -20 | -34 | 23
CC(=O)Nc1ccc(NC(=O)COC(=O)c2ccccc2SCC(=O)N2CCCC2)cc1 | 14 | -1 | -3 | 0 | 1
